# Screening data (PubChem BioAssay)
# A selection: hits, their analogues and other compounds. The true share with any hit is near 4.2%.
# ssDAF12 agonist: activators of S. stercoralis DAF-12 nuclear receptor; AID 652126; HEK293 ssDAF-12/GRIP1 lit1-tk-luc reporter, luminescence; % of 3 µM dafachronic acid response; actives 1% (n = 370,000); activation, % at 6.8 µM;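 active = activation above the mean over all tested compounds plus 3 SD, cut at about 0.9% in these data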;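 note: 0% = DMSO-only wells and 100% = 3 µM delta7-dafachronic acid wells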
# hgDAF12 agonist: hgDAF-12 agonism, primary luciferase screen; HEK293 GAL4-hgDAF12 UAS-luciferase reporter, agonist luminescence; normalized to butyrate control; activation, % at 6.8 µM; actives 1.8% (n = 370,000);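 active = activation above a cutoff set at the mean of all screened compounds plus 3 SD, cut at about 10% in these data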;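 note: 0% = DMSO wells and 100% = sodium butyrate wells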
# hcDAF-12 act: H. contortus DAF-12 activation, primary screen; HEK293 hcDAF-12 lit1-tk-luc reporter, luminescence; 0% DMSO, 100% Δ7-dafachronic acid; activation, % at 6.8 µM; actives 1.4% (n = 370,000);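 active = activation above the mean of all tested compounds plus 3 SD, cut at about 5.5% in these data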;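 note: 100% = response to 3 µM Δ7-dafachronic acid high control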
# SMARCA2 activ: increases SMARCA2 function in MMTV reporter cells; activation, % at 9.1 µM; actives 1% (n = 370,000); MG213 cells, MMTV-luciferase reporter, dexamethasone, overnight; in the data active = activation above about 7.8%;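 note: 0% = vehicle wells and 100% = reference activator wells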
# DAX1 inh: blocks DAX1 repression of SF-1 activated StAR promoter; HEK293T StAR-luciferase reporter, SF-1/DAX-1 repression relief; actives 1.1% (n = 370,000); AID 652010; inhibition, % at 6.8 µM;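 active = inhibition above the mean over all tested compounds plus 3 SD, cut at about 3.6% in these data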;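 note: 0% = DAX-1 cells with DMSO and 100% = cells lacking DAX-1 with DMSO; higher inhibition means more luminescence from relief of DAX-1 repression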
# DAX1 conf: NR0B1 (human) inhibition, confirmation; shares compounds with DAX1 inh; HEK293T StAR-promoter luciferase reporter, SF-1/DAX-1 repression; inhibition, % at 6.8 µM; actives 87% (n = 2,400);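 active = inhibition above the average of every tested compound plus 3 SD, cut at about 3.8% in these data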;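 note: 0% = DAX-1 cells with DMSO and 100% = no DAX-1 control cells with DMSO; active compounds raise luminescence by relieving repression of the StAR reporter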
# Target sequence (P51843 whole entry, looked up): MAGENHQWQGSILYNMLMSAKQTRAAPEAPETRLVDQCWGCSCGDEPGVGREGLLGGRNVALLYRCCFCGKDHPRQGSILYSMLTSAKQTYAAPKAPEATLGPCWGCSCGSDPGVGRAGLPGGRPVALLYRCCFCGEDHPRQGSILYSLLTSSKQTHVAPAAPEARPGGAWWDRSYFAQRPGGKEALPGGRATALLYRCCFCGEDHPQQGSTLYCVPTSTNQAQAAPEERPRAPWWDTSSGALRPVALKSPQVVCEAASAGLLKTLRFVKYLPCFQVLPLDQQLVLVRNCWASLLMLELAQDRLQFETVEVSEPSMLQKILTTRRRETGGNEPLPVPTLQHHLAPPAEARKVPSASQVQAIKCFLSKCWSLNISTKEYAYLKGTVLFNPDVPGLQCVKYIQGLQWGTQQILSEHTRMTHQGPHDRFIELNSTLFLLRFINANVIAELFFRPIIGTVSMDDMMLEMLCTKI
# SF1 mutant ctr: counter-screen for DAX1 inhibitors: nonselective inhibitors with SF-1 AF2 mutant | HEK293 StAR-luciferase, luminescence | shares compounds with DAX1 inh | actives 78% (n = 2,400) | inhibition, % at 6.8 µM;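 active = inhibition above the mean of all tested compounds plus 3 SD, cut at about 3% in these data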;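 note: 0% = DAX-1 transfected cells with DMSO and 100% = cells without DAX-1 with DMSO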
# SMARCA2 act conf: SMARCA2 activation, confirmation screen. shares compounds with SMARCA2 activ. MG213 cells, MMTV-luciferase with dexamethasone, luminescence, overnight; MG213 cells expressing E1A, Rb sequestered; DMSO wells 0%, reference activator 100%. activation, % at 9.1 µM. actives 30% (n = 3,500);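 active = activation above its plate's cutoff, the mean activation of tested wells plus 3 SD, cut at about 7.9% in these data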
# VP16 Luc act: activates GAL4-VP16 luciferase, flagging SMARCA2 activator hits | shares compounds with SMARCA2 activ | HEK293 GAL4-VP16 pG5luc reporter, luciferase luminescence; scaled: DMSO wells 0%, SAHA wells 100% | activation, % at 9.1 µM | actives 41% (n = 3,500) | AID 686939;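 active = activation above the solvent-only control well mean plus 3 SD, averaged across control plates, cut at about 5.2% in these data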
# LXR ag: activates human LXR-beta, counter-screen for hcDAF-12 agonists; shares compounds with hcDAF-12 act; HEK293 Gal4-LXR tk-luc reporter, luminescence, 24 h; normalized: DMSO 0%, positive control 100%; activation, % at 6.8 µM; 3,400 tested, under 10 active; AID 743027;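 active = mean percent activation of the reporter above a cutoff set as the average over tested compounds plus their standard deviation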
# hcDAF12 conf: confirmation of H. contortus DAF-12 agonists | shares compounds with hcDAF-12 act | HEK293 hcDAF-12 lit1-tk-luc reporter, luminescence; % of Δ7-dafachronic acid response | activation, % at 6.8 µM | actives 61% (n = 3,400);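 active = mean activation across triplicate tests above the threshold derived from the earlier primary screen, cut at about 5.5% in these data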;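 note: 0% = DMSO only wells and 100% = 3 µM Δ7-dafachronic acid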
# hgDAF12 ag: confirmation of H. glycines DAF-12 agonists; shares compounds with hgDAF12 agonist; HEK293 GAL4-hgDAF12 luciferase reporter, agonist mode; percent of butyrate response; activation, % at 6.8 µM; actives 80% (n = 3,300); AID 743050;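 active = mean activation over triplicate wells above the hit cutoff derived from the earlier primary screen, cut at about 11% in these data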;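 note: 0% = DMSO low control and 100% = 2 mM sodium butyrate high control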
# LXRb DAF12 ctr: activates human LXR-beta, counter-screen for DAF-12 agonists; HEK293 Gal4-LXR luciferase reporter, 24 h; activation, % at 6.8 µM; 3,300 tested, under 10 active; shares compounds with hgDAF12 agonist; AID 743051;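 active = mean activation of the triplicate above a set limit carried over from the primary screen, none filed active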
# The depositor's hits bear a star; · = not tested or not shown.
SMILES,ssDAF12 agonist,hgDAF12 agonist,hcDAF-12 act,SMARCA2 activ,DAX1 inh,DAX1 conf,SF1 mutant ctr,LXR ag,hcDAF12 conf,hgDAF12 ag,LXRb DAF12 ctr,others
Cc1ccc(S(=O)(=O)N2Cc3cc(-c4ccccc4)ccc3-n3nncc3C2)cc1,-0.7,0.5,0.0,-2.5,0.3,·,·,·,·,·,·,
COc1ccc(-c2cc(=NCCC(=O)O)c3cc(C)ccc3o2)cc1,-0.7,23.5*,6.5*,6.2,7.0*,12.6*,8.8*,·,·,10.5*,0.5,
COc1ccc(-c2cc(=O)c3c(OC)c(OC)c(OC)cc3o2)cc1,-2.4,-0.3,-4.2,0.3,-1.6,·,·,·,·,·,·,
CN(C)C(=O)Oc1ccc(-c2cn3cc(Cl)ccc3n2)cc1,0.7,16.8*,7.8*,7.8,6.1*,15.7*,6.3*,1.1,3.7,14.9*,0.9,
COc1ccc2c3c([nH]c2c1)[C@H](C=C(C)C)N1C(=O)[C@@H]2CCCN2C(=O)[C@@H]1C3,-1.1,-2.4,-1.2,-1.1,-1.9,·,·,·,·,·,·,
CC1CCCN(CC(=O)c2ccc(Cl)c(Cl)c2)C1 (stereo unspecified),-0.7,2.4,-1.1,-1.1,2.0,·,·,·,·,·,·,
O=c1[nH]c(=S)[nH]c(O)c1N=Nc1ccc(SC(F)F)cc1,0.2,6.9,3.2,11.1*,2.5,·,·,·,·,·,·,SMARCA2 act conf=12.0*;VP16 Luc act=10.0*
Nc1ccccc1C(=O)OCCc1ccccc1,0.3,23.5*,10.8*,3.6,5.6*,12.8*,4.1*,1.8,9.7*,14.6*,1.1,
CC/C(=N\NC(=O)c1ccccc1)c1c(O)n(C2CCCCC2)c(=O)[nH]c1=O,-0.7,14.6*,3.2,5.2,4.8*,1.8,1.4,·,·,2.1,0.0,
CC/C(=N\NC(=O)c1ccccc1Cl)c1c(O)n(C2CCCCC2)c(=O)[nH]c1=O,-0.9,6.9,-0.5,4.5,2.9,·,·,·,·,·,·,
C[C@H]1CNCCN1c1ccc(N2CC[C@@H](O)C2)c(C#N)c1,0.1,-1.2,-2.0,-3.5,-0.3,·,·,·,·,·,·,
CC1CCN(CC(=O)c2ccc3c(c2)OCCO3)CC1,0.2,16.8*,8.9*,8.0*,8.0*,14.3*,8.6*,1.6,8.3*,16.1*,0.9,SMARCA2 act conf=7.2;VP16 Luc act=9.6*
COc1ccc(-c2cc(=Nc3ccccc3)c3cc(C)ccc3o2)cc1,0.1,21.8*,7.3*,2.1,5.1*,6.1*,4.3*,0.2,0.5,18.3*,0.8,
Cc1ccc2c(c1N)C(=O)c1ccccc1C2=O,0.8,15.9*,3.7,2.8,5.3*,10.7*,5.8*,·,·,13.2*,0.5,
Cc1ccc(C(=O)NCCN2CCC3(CC2)C(=O)NCN3c2ccccc2)cc1,-0.2,1.3,-0.5,-1.8,1.7,·,·,·,·,·,·,
